This is a sample that favours compounds with a hit; in the whole collection about 19% have one here.
BCR signal inh – blocks chronic active B-cell receptor signaling | ABC-DLBCL IkBa-CBG/CBR reporter, luminescence ratio, 4 h | Potency, µM (top dose mostly 46.1 µM), inactives show top-dose activity change, negative = inhibition, hits mostly inhibitors | 0.05% of 340,000 active | AID 493014; active = well fitted inhibition curve with a large enough effect in the signal ratio, with a control signal flat, not every such curve was filed as active; inconclusive = small, poorly fitted or top-dose-only effect, or effect the other way, or a change in a side signal; the % refers to the signal ratio;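 note: potency is the fitted concentration of half-maximal effect; plate controls were basal doxycycline-induced cells for no effect and cells given 10 µM MG132 for full effect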
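TMD8 ABC-DLBCL cells carrying doxycycline-inducible green luciferase fused to IkappaBalpha plus unfused red luciferase were exposed to compounds (up to 46 uM) for 4 hrs at 37C. Activity came from the overlap-corrected green/red luminescence ratio.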
MCF10A rerep – DNA re-replication induction in MCF 10a cells; MCF 10A DNA re-replication, Hoechst nuclear intensity, 48 h; Potency, µM (titrated, usually from 46.1 µM), for the others: top-dose activity, positive = re-replication, hits mostly activators; 2.9% of 350,000 active; note: potency is the fitted concentration of half-maximal effect; % of control where 0% means no effect; nearly all actives have a fitted effect of over 50% in size
TDP1 cell noCPT – qHTS for Inhibitors of human tyrosyl-DNA phosphodiesterase 1 (TDP1): qHTS in cells in absence of CPT | DT40 Tdp1-/- hTDP1 cells, no CPT, ATP luminescence, 48 h | Potency, µM (series often up to 46.2 µM), for inactives: at the top dose activity change, negative = growth inhibition, usual class: inhibitors | 15% of 420,000 active; note: potency is the fitted concentration of half-maximal effect; % is set by controls: 0 for no effect and ±100 for the full control effect; nearly all actives have a fitted effect of over 55% in size
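Compound effects on proliferation are scored in DT40 Tdp1-/-;hTDP1 cells in the absence of CPT. ATP levels (CellTiter-Glo luminescence) are recorded after a ≥48 hr, 37 °C incubation.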
DT40 TDP1 CPT – DT40-hTDP1 cell growth loss with CPT. chicken DT40 Tdp1-/-;hTDP1 cells + 20 nM CPT, ATP luminescence, 48 h. Potency, µM (series often up to 46.2 µM), without a hit: at the highest dose activity change, negative = growth inhibition, hits mostly inhibitors. 12% of 420,000 active; note: potency is the fitted concentration of half-maximal effect; % is set by controls: 0 for no effect and ±100 for the full control effect; nearly all actives have a fitted effect of over 55% in size
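Chicken DT40 Tdp1-/- cells complemented with human TDP1, 400 cells/well, exposed to compounds plus 20 nM camptothecin for at least 48 h at 37 C; viability read as ATP content by CellTiter-Glo luminescence.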
IL1B secr inh – inhibitors of inflammasome signaling (IL-1 beta secretion) | THP-1 LPS/ATP IL-1B secretion, AlphaLISA, 16 h; stronger effect = lower value | activity change, % at 57.5 µM | 4.7% of 360,000 active | AID 743279; in the data active = activity change below about -50%; inconclusive = mostly about -30% to -49%; note: % is set by controls: 0 for no effect and ±100 for the full control effect
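THP-1 cells pretreated 1 hr with compounds (up to 57.5 uM final), then stimulated with LPS (250 ng/mL final) plus ATP (1.25 mM final); secreted IL-1B measured by AlphaLISA after 16 hr, decreased signal indicating inhibition.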
SW480 rerep – DNA re-replication induction in SW480 cells | 1.8% of 340,000 active | AID 624297 | Potency, µM (highest dose often 46.1 µM), for the others: at the top dose re-replication activation, usual class: activators | SW480 DNA re-replication, Hoechst DNA content imaging, 48 h; note: potency is the fitted concentration of half-maximal effect; % of control where 0% means no effect; nearly all actives have a fitted effect of over 55% in size
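Cells (250 per well) received 23 nL compound or DMSO by pin tool and were kept 48 hr at 37 C, 5% CO2. Nuclei were then stained with Hoechst for 40 min and scanned for DNA content.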
An asterisk follows results filed as active; ? = inconclusive; / = no result shown. Unless noted, calls come from the whole dose curve; as a rule, active = well fitted curve in the direction sought with a large enough effect; inconclusive = small, poorly fitted or top-dose-only effect, or another doubt; inactive = no such curve, though single readings can be large; an effect the other way counts as inactive or inconclusive.

SMILES | BCR signal inh | MCF10A rerep | TDP1 cell noCPT | DT40 TDP1 CPT | IL1B secr inh | SW480 rerep
CNC(=O)C1CN(C(=O)c2cccc(S(=O)(=O)N3c4ccccc4CC3C)c2)c2ccccc2O1 (centres undefined) | 0.2% | 14.4% | 18.4µM* | ? | 10.8 | ?
CCCC(NCC(=O)Nc1cc(S(=O)(=O)N2CCOCC2)ccc1OC)c1ccccc1 (centres undefined) | -0.8% | 5.7% | 14.6µM* | 16.4µM* | ? | -5.0%
CCOC(=O)C1=CCN(S(=O)(=O)c2ccccc2)C1c1ccc(Cl)cc1 (centres undefined) | / | / | ? | -25.1% | 4.5 | /
CC(=O)c1cccc(-c2ccnc3c2CC(C(=O)NCc2ccncc2)O3)c1 (centres undefined) | / | / | ? | ? | 32.3 | /
COc1ccccc1NC1=C(Cl)C(=O)OC1OC(=O)c1ccco1 (centres undefined) | ? | ? | 20.6µM* | 23.1µM* | -24.9 | ?
Cc1cc(N2C(=O)C(O)=C(C(=O)c3cc4ccccc4o3)C2c2ccc(OC(C)C)cc2)no1 (centres undefined) | -0.2% | ? | 16.4µM* | ? | -7.9 | -7.9%
Cc1ccc([N+](=O)[O-])cc1NC(=O)c1ccc2c(c1)OCO2 | -0.8% | 2.1% | 2.9% | 11.4% | 0.0 | -4.8%
Cc1ccc2c(c1)N(C(=O)N1CCC(C(=O)NCc3ccccc3F)CC1)CC(C)O2 (centres undefined) | / | / | 18.4µM* | ? | / | /
CCC(=O)c1cc(-c2nc3ccccc3n2C)n(C)c1 | 5.8% | 10.7% | -7.8% | 1.9% | 9.7 | 0.1%
COc1ccc(N(CC(=O)N2CCc3ccccc32)S(=O)(=O)c2c(C)nn(C)c2C)cc1 | ? | 1.1% | ? | ? | -17.4 | -4.3%
CCN(CC(=O)Nc1ccccc1OC)C(=O)c1ccc(NS(=O)(=O)c2ccc(C(C)=O)cc2)cc1 | 5.8% | 0.9% | -14.4% | 0.6% | -2.5 | -2.5%
Cc1noc(C)c1S(=O)(=O)Nc1ccc2c(c1)C(=O)N([C@@H](C)CO)C[C@@H](C)[C@@H](CN(C)CC1CCCCC1)OCCCC[C@@H](C)O2 | / | / | 14.6µM* | 23.1µM* | ? | /
CC1(C)Nc2ccc(O)cc2-c2c1ssc2=S | -2.7% | ? | 2.06µM* | 0.731µM* | -12.1 | -5.1%
CN(C)c1cc[n+](CC(=O)Nc2ccc(Cl)cc2)cc1 | -3.0% | 3.3% | 3.26µM* | 6.51µM* | -51.1* | -4.4%
Cc1ncc(CO)c(CNc2ccc(-c3nc4ccccc4[nH]3)cc2)c1O | -2.0% | 14.1% | 20.0% | -10.3% | 0.3 | -10.3%
O=C(CSc1nc2ccc(Cl)cc2[nH]1)NCCc1ccccc1 | -0.2% | ? | 20.6µM* | ? | -15.0 | -96.7%
COc1ccc2[nH]c3c(c2c1)CCNC3(C)CCc1ccc(Cl)nc1 (centres undefined) | ? | -0.4% | -27.4% | ? | -23.2 | 5.7%
Cc1nc2ccccc2n1CCCOc1ccccc1 | 5.2% | 2.3% | 23.1µM* | ? | 9.7 | 3.3%
COc1ccc(Br)cc1CNC(=O)C1CCCCN1S(=O)(=O)c1ccc(F)cc1 (centres undefined) | / | / | -28.6% | -29.6% | / | /
O=C(NCC1CCOCC1)c1cccc2c(-c3cccnc3)coc12 | / | / | ? | -28.9% | -7.0 | /
CCC(=NCCc1c(C)[nH]c2ccc(OC(F)(F)F)cc12)C1=C(O)CC(c2ccccc2)CC1=O (centres undefined) | -26.8% | ? | 5.8µM* | 4.61µM* | 4.3 | 11.6µM*
CCc1nn(CC(=O)NCc2ccco2)c(=O)c2cc3cc(F)ccc3n12 | / | / | -1.5% | -0.6% | / | /
CC(=O)/C=C1\OCc2cc(OCc3ccccc3)ccc21 | / | / | ? | ? | -23.8 | /
Cc1cc2nc(-c3ccc(Br)cc3)cc(C(F)(F)F)n2n1 | / | / | -21.6% | 6.4% | / | /
Cc1noc(/C=C/N(C)C)c1S(=O)(=O)N1CCCC(C(=O)Nc2ccc(F)cc2F)C1 (centres undefined) | 9.8% | ? | ? | ? | 0.0 | -10.6%
CCOC(=O)[C@H]1[C@H]2COc3ccc(C)cc3[C@@H]2N2C(=O)CN(Cc3ccc(Cl)cc3)C(=O)[C@@]12C | ? | ? | 1.6% | -25.5% | 22.8 | -17.3%
Cc1[nH]c2ccccc2c1C(c1ccncc1)N1CCCCC1 (centres undefined) | -0.6% | -0.6% | 16.4µM* | 13µM* | 32.7 | 3.5%
CC1=C/C(=N\NC(=S)Nc2cccnc2)CC(C)(C)C1 | ? | ? | 2.06µM* | 1.3µM* | 49.7 | ?
